aSyn UTR act = Activators via SNCA 5'UTR binding, MLPCN; alpha-synuclein 5'UTR reporter, activators screen; AID 1814; actives 7.1% (n = 300,000); activity score, % (tested at 7.5 µM), hits read low; in the data active = activity score below about -60%
* = called active by the depositor. A selection follows.

SMILES	aSyn UTR act
Cc1ccc(C(=O)COC(=O)c2cccs2)cc1	-114.5*
COc1cccc(-n2ccnc2SCC(=O)Nc2nccs2)c1	-73.1*
CCOc1cccc2sc(N(CCCN(C)C)C(=O)c3ccc(S(=O)(=O)N(C)Cc4ccccc4)cc3)nc12	55.9
Cn1c(=O)n(C)c2cc(NC(=O)c3cc4ccccc4o3)ccc21	-146.0*
COc1ccc(OC)c(NC(=O)c2cc(-c3cc(C)ccc3O)n[nH]2)c1	-103.7*
c1csc(-c2nc3c4ccccc4c4ccccc4c3[nH]2)c1	-72.9*
C=CCn1c(SCC(N)=O)nc2scc(-c3ccc(C)o3)c2c1=O	-84.2*
COc1ccc(N2CCc3c(C)nc4c(OC)cccc4c32)cc1	89.1
Cc1cccc(-c2nc3cc([N+](=O)[O-])ccc3o2)c1	-129.6*
CCCCC(=O)NC(c1ccc(N(CC)CC)cc1)c1ccc2cccnc2c1O (stereo unspecified)	67.9
Brc1ccc(N=Cc2ccccn2)cc1	-73.1*
O=C(NCC1CCCO1)c1cc2ccccc2cc1O (stereo unspecified)	-125.2*
O=C(Nc1ccc(Br)cc1)c1ccc(CSC2=NCCS2)cc1	-132.1*
O=C(Nc1ccc2oc(-c3ccccc3)nc2c1)c1ccc2c(c1)OCCO2	-65.9*
c1ccc(-c2csc(NNC3=NCCCCC3)n2)cc1	-72.4*
Cc1c(C(=O)N2CCCCC2)oc2ccc(Br)cc12	-137.7*
O=C(CNS(=O)(=O)c1cccs1)N1CCc2ccccc2C1	-72.3*
COCCn1c(C)cc(C(=O)COC(=O)c2ccc(Br)o2)c1C	-99.9*
O=C(Nc1cccc2ccccc12)c1ccc([N+](=O)[O-])o1	-178.8*
CCn1c(-c2ccc(-c3ccccc3)cc2)c[nH]c1=S	-65.1*
COc1cc2cc(-c3ccc(O)cc3O)nc(C)c2cc1OC	-115.9*
CC(=O)Nc1nc2cccc([N+](=O)[O-])c2s1	-67.8*
Cc1cccc(Nc2nc3c(s2)CCCC3)c1	-256.5*
COc1ccc(CNC(=O)Cn2cccc2C(=O)c2ccccc2)cc1	-68.8*
Cc1cc(=O)[nH]c(N/N=C/c2ccccc2Cl)n1	-76.4*
SMILES	aSyn UTR act
Cc1cccc(Nc2nn3c(=O)c4ccccc4nc3s2)c1	-160.1*
COc1ccc(N/C=C\C(=O)c2ccc3ccccc3c2)cc1	-211.7*
CSc1ccc(N2C(=O)NC3(CCCCC3)C2=O)cc1	-111.1*
CCCNC(=O)c1ccc2c(=O)c(O)c(-c3ccc(C)cc3)[nH]c2c1	68.6
O=C(Nc1nccs1)c1ccc(COc2ccc(F)cc2)o1	-97.1*
C/C(=N/NC(=O)c1cccs1)c1ccc(N2CCOCC2)cc1	-65.8*
Cc1ccc(-n2nnc(-c3cc4ccccc4nc3Cl)n2)cc1	-148.2*
C/C(N)=C(/C#N)C(=O)COC(=O)c1cccc2ccccc12	-62.5*
Cc1cc(N/N=C/c2ccc(O)cc2O)nc(-n2nc(C)cc2C)n1	71.8
CCc1cccc(NC(=O)Nc2ccc3c(c2)OCO3)c1	-65.5*
Cc1cc(O)cc(O)c1-c1onc(C(F)(F)F)c1-c1cscn1	-78.5*
COc1ccc(OCc2cc(C(=O)N(C)Cc3cnccn3)no2)c(Cl)c1	-71.1*
CCOC(=O)c1cnc2c(OC)cccc2c1N1CCN(c2ccccc2OC)CC1	62.4
Cc1c(C(=O)OC2CCCC2C)[nH]c2c1C(=O)CCC2 (stereo unspecified)	-91.7*
O=C(Nc1ccc2c(c1)C(=O)OC2)c1ccc(Cl)cc1Cl	-75.0*
CN(C)C(=O)c1cc(C(=O)c2ccc(Cl)cc2Cl)c[nH]1	-94.2*
CC(/C=N/NC(=O)c1cccs1)=C\c1ccco1	-176.4*
CCOC(=O)C1(Cc2cccc(OC)c2)CCCN(C(=O)c2ccc(OC)o2)C1 (stereo unspecified)	-125.8*
O=C(c1cc2cc(Br)ccc2o1)N1CCCCC1	-146.3*
O=C1c2ccccc2NC(c2ccc(O)cc2)N1c1ccccc1 (stereo unspecified)	-63.8*
O=C(NNC(=O)c1ccccc1O)c1cccc(Br)c1	-133.0*
Oc1c(Cl)cc(Cl)cc1C=Nc1ccc2c(c1)OCCO2	-63.0*
Cc1ccc(NC(=O)Nc2cnc3ccccc3c2)cc1	-144.3*
COc1cc(OC)cc(C(=O)Nc2cccc(-c3ccc(N4CCOCC4)nn3)c2)c1	-85.3*
COc1ccc(-c2cc(C(=O)N3CCCCC3)no2)cc1OC	-111.7*
SMILES	aSyn UTR act
Cc1cc(C)cc(N(CC(=O)Nc2ccc(-c3nc4ccc(C)cc4s3)cc2)S(C)(=O)=O)c1	-99.7*
COc1ccccc1C(=O)Nc1ccc(N2CCCCC2)cc1	-65.9*
CC1CCCCC1NC(=O)/C=C/c1nc2ccccc2s1 (stereo unspecified)	-148.5*
Cn1cccc1C(=O)C(=O)Nc1cccc(Cl)c1Cl	-147.6*
CCOC(=O)Nc1nnc(/C=C/c2ccc(OC)cc2)s1	-94.2*
Cc1[nH]n(-c2nc(-c3cccc([N+](=O)[O-])c3)cs2)c(=O)c1C	-135.0*
Cc1ccc(Oc2ccc(Cl)cc2N)cc1	-85.3*
NNc1nc2c(F)cc(F)cc2s1	-164.5*
Cc1c(C(=O)Nc2ccc3c(c2)OCO3)oc2ccccc12	-136.6*
Cc1cc(N(C)/N=C/c2ccccc2)nc(-c2ccccc2O)n1	-118.8*
Cc1cc(C(=O)CN2C(=O)NC3(CCCCC3)C2=O)c(C)n1C	-68.6*
COc1ccc(CCN(C)C(=O)CCc2nnc(-c3ccccc3)o2)cc1OC	-86.1*
CCc1nn2cc(-c3ccccc3)nc2s1	80.2
CC(C)NCC(O)Cn1c2c(c3ccccc31)CCc1c-2cnn1-c1ccccc1 (stereo unspecified)	107.8
O=C(Cc1ccccc1)Nc1nnc(-c2cccs2)s1	-142.4*
O=C(NC1CCCCC1)C(c1cccnc1)N(C(=O)CCl)c1cccc(Cl)c1 (stereo unspecified)	-80.9*
N#C/C(=C\c1ccc(OCc2ccc(Br)cc2)cc1)C(=O)Nc1cccc(C(=O)O)c1	-76.2*
CCN(CC)C(=O)CCc1nnc(Cc2cccc(C(F)(F)F)c2)o1	-177.1*
CCc1c(C)nc2ncnn2c1Nc1ccc(C(C)=O)cc1	-111.5*
Oc1ccc(-c2csc(Nc3ncccn3)n2)c(O)c1	-165.4*
CC1CCN(c2nc3ccc(C(=O)NCCCN4CCCCC4)cc3s2)CC1	-281.6*
COc1ccc(-n2cc(-c3ccc(Cl)cc3)[nH]c2=S)cc1	-91.1*
COc1cc(O)c2c(=O)cc(-c3ccccc3)oc2c1	-144.9*
Cc1ccc(N/C=C2\C(=O)C3(C)CCC2C3(C)C)cc1C (stereo unspecified)	-63.2*
C/C=C/C(=O)OCC(=O)Nc1nc2ccc(C)cc2s1	-74.3*
SMILES	aSyn UTR act
CC1C/C(=C/c2ccccn2)C(=O)/C(=C/c2ccccn2)C1 (stereo unspecified)	88.9
O=C(Nc1ccc(F)cc1F)c1csc(-c2cccs2)n1	-270.1*
O=C(c1ccc(Br)cc1)c1coc2ccc(O)cc12	-92.0*
C/C(=N\NC(=O)COc1ccccc1)c1cccs1	-85.0*
CCCN(CC(=O)Nc1cc(Cl)ccc1Cl)C(=O)/C=C/c1ccco1	-67.7*
CCOC(=O)c1ccc(N2Cc3ccccc3C2)cc1O	-121.7*
O=[N+]([O-])c1cccc(-c2cn3ccccc3n2)c1	-92.8*
CCc1ccc(C(=O)N/N=C/c2cccc3ccccc23)nc1	-125.5*
CC(C)CNc1nc(N)c([N+](=O)[O-])c(NCC2CCCO2)n1 (stereo unspecified)	51.0
CC(C)c1ccc(NC(=O)CSc2ncccc2C(=O)Oc2cccc([N+](=O)[O-])c2)cc1	-115.0*
CCOc1ccc2nc(NC(=O)C3CCN(C(=O)c4ccco4)CC3)sc2c1	-98.5*
CCOc1ccc(/C=C2\CCc3ccccc3C2=O)cc1	-170.2*
Cc1nn(-c2ccccc2)c(Cl)c1/C=N\NC(=O)c1cnccn1	-105.8*
Nc1nonc1-n1nnc(C(=O)N/N=C/c2ccc(OCc3ccccc3)cc2)c1COc1ccc(F)cc1	-95.6*
c1ccc2oc(NC3=NCN(CC4CCCO4)CN3)nc2c1 (stereo unspecified)	-93.7*
CC1Oc2ccccc2N(CC(=O)NCc2ccccc2)C1=O (stereo unspecified)	-90.6*
Cc1ccc(C(=O)N2CCc3ccccc32)o1	-94.5*

Compound activity (PubChem)
